Assay outcomes from PubChem.
MmCpn inh: blocks the Methanococcus maripaludis chaperonin Mm-Cpn; AID 504842; purified Mm-Cpn ATPase, ADP Transcreener TR-FRET; Potency, µM (doses to about 76.9 µM), without a hit: at the highest dose activity, negative = inhibition, actives largely listed as inhibitors; 330,000 compounds, 0.031% hits; active means well fitted inhibition curve with a large enough effect; inconclusive means small, poorly fitted or top-dose-only effect; further: potency means the concentration at half of the fitted maximal effect; on the % scale 0 is the no-effect control and ±100 the full control effect; nearly all actives have a fitted effect of over 80% in size
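Eu-cryptate anti-ADP/ADP-d2 competition gives a ratio inversely related to ADP. Enzyme at 25 nM was pre-exposed to compound for 10 min, then given 10 uM ATP for 30 min, 37°C throughout.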
PTAP TSG101 blk: blocks PTAP/TSG101 interaction to inhibit HIV-1 budding | Q99816 | Fluorescence polarization, FITC-PTAP peptide / Tsg101 binding | Potency, µM (doses to about 115 µM), for the others: at the highest dose activity change, negative = inhibition, usual class: inhibitors | 340,000 tested, under 10 active | AID 493005; active means well fitted inhibition curve with a large enough effect in the main read-out, with a control signal flat, not every such curve was filed as active; inconclusive means small, poorly fitted or top-dose-only effect, or effect the other way, or a change in a side signal; inactive means no such curve, though single readings can be large or run the other way; further: potency means the concentration at half of the fitted maximal effect; % of control where 0% means no effect
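Fluorescence polarization binding of Tsg101 binding domain (10 uM final) to FITC-labeled PTAP peptide (50 nM final) in HEPES pH 7.5 buffer with NaCl, Tween 20, EDTA, TCEP. Compounds added before peptide; binding 20 min at RT.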
Rango dissoc inh: inhibition of RanGTP-driven Rango-importin beta dissociation; O95149+P62826; Biochemical FRET Rango-importin beta, RanGTP-induced dissociation; Potency, µM (titrated, usually from 46.1 µM), for the others: top-dose activity change, negative = inhibition; 340,000 compounds, 0.071% hits; AID 540253; further: potency means the concentration at half of the fitted maximal effect; % of control where 0% means no effect; nearly all actives have a fitted effect of over 45% in size
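Two FRET readings bracket the reaction: one 5 min after compound meets Rango–importin beta, another 45 min after RanGTP-RCC1 (0.6 uM Ran, 0.2 uM RCC1, 2 mM GTP) is added. Only the second defines inhibition.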
Rango complex inh: prevents formation of the Rango-importin beta complex; Potency, µM (doses to about 92.2 µM), for the others: top-dose inhibition of complex formation; 340,000 compounds, 0.031% hits; Rango CFP/YFP FRET sensor + importin beta, 45 min; Q14974; AID 540263;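 further: potency means the concentration at half of the fitted maximal effect; 0% = DMSO wells and 100% = buffer wells lacking importin beta; nearly all actives have a fitted effect of over 15% in size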
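Inhibition scored from the CFP 486 nm/YFP 530 nm FRET ratio 45 min after adding 0.125 microM importin beta to 50 nM Rango biosensor preincubated 5 min with compound (room temperature, PBS with DTT, Tween-20, BSA). No-importin wells as positive control.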
D3 ag: activates the human D3 dopamine receptor; P35462; D3R DiscoveRx beta-arrestin cells, luminescence, 90 min; max activation, %; 410,000 compounds, 0.58% hits; AID 652048; in the data active means max activation above about 30%; further: 0% is about no effect
Target sequence (P35462 whole entry, looked up): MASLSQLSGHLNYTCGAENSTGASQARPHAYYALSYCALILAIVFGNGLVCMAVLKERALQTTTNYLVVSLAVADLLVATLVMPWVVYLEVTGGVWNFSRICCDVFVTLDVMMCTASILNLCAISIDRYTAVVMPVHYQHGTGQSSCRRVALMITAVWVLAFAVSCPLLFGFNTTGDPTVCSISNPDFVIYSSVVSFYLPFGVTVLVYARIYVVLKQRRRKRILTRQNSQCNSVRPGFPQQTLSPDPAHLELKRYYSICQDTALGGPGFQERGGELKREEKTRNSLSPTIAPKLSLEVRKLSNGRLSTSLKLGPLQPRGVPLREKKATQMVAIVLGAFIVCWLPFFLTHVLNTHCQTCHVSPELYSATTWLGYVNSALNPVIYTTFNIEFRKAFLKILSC
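Cells at 1500/well, incubated overnight, then treated with pinned compounds (dopamine as control) for 90 min at 37 degrees C. DiscoveRx reagent added for 30 - 60 minutes at room temperature; luminescence read.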
DRD3 antagonist: blocks the human D3 dopamine receptor; P35462; D3R cells, DiscoveRx beta-arrestin luminescence, antagonist mode; hits give low values; max response, negative = inhibition, %; 360,000 compounds, 2.5% hits; AID 652054; in the data active means max response below about -50%; inconclusive means no clear call, values can overlap the other calls; further: on the % scale 0 is the no-effect control and ±100 the full control effect
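Cells expressing the human receptor were seeded at 1500 cells/well, incubated overnight at 37 degrees C in 5% CO2, then exposed to library compounds with dopamine controls for 90 minutes at 37 degrees C before luminescent detection.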
Numbers without * were called inactive; ? = inconclusive; nt = not tested or not shown. Rows were chosen to be rich in hits. Some 2.9% of all compounds tested hit in one or more screens of this group. Unless noted, the call rests on the fitted dose curve.

SMILES	MmCpn inh	PTAP TSG101 blk	Rango dissoc inh	Rango complex inh	D3 ag	DRD3 antagonist
O=C(c1cccc(C(F)(F)F)c1)C1CCCN(Cc2cccn2-c2ncccn2)C1 (stereo unspecified)	0.0%	-4.1%	-0.6%	0.9%	-17.1	-53.7*
CCc1ccc(S(=O)(=O)/N=C2\C=C(Nc3cccc(C(=O)O)c3)C(=O)c3ccccc32)cc1	-2.4%	-5.0%	-3.8%	0.4%	-36.7	-93.3*
O=C1c2ccccc2C(=O)N1CC#CCN1CCN(C(c2ccccc2)c2ccccc2)CC1	1.4%	-0.1%	0.7%	-1.5%	-18.0	-88.2*
Nc1cc(C(=O)O)c(N)c2c1C(=O)c1ccccc1C2=O	?	?	8.1%	3.9%	-7.9	-55.0*
COC(c1ccccc1)c1nnc(CCC(=O)N2CCCCCCC2)o1 (stereo unspecified)	4.2%	-7.3%	-14.8%	-4.4%	12.3	-16.4
COc1ccccc1N1CCN(CCN(C(=O)C2CCCCC2)c2ccccn2)CC1	-4.9%	-2.3%	-10.6%	-0.1%	-90.0	-84.6*
O=C(Nc1ccc(S(=O)(=O)Nc2nccs2)cc1)C1=NN(c2ccccc2)C(=O)CC1	-1.8%	1.8%	?	?	-4.2	0.5
O=C1NC(c2ccccc2)=C(c2nc3ccccc3s2)C(c2ccc(F)cc2)N1 (stereo unspecified)	-1.3%	0.3%	17.7%	-0.8%	14.3	-56.3*
C/C(=N\NC(=O)COc1ccccc1-c1ccccc1)c1ccccn1	-0.7%	0.7%	-5.7%	-0.7%	-22.0	-58.3*
O=[N+]([O-])c1cc(Cl)c2cccnc2c1O	0.3%	?	1.8%	2.2%	13.2	0.6
CCc1ccccc1NC(=O)c1cc(C)no1	1.6%	-2.4%	2.2%	-1.4%	-3.8	2.0
COc1cc2c(cc1OC)C(C1C(=O)CCCC1=O)N(C(=O)CCl)CC2 (stereo unspecified)	-0.6%	-9.7%	-15.0%	?	-1.6	17.1
COc1cc(C)c(/C=C(\C#N)C(=O)Nc2ccc(C)cc2)cc1C(C)C	-2.3%	-3.8%	-1.9%	0.8%	-42.7	?
CCOC(=O)C1(Cc2ccccc2)CCN(Cc2cnn(-c3ccccc3)c2)CC1	0.2%	-0.3%	7.4%	1.6%	-9.0	-62.8*
Cc1nc(N2CCN(Cc3ccccc3)CC2)nc2c1C(=O)CC(c1ccco1)C2 (stereo unspecified)	-0.6%	-7.2%	-7.1%	0.2%	-52.5	-52.8*
Cn1ccc(NC(=O)Nc2cccc([N+](=O)[O-])c2)n1	-6.4%	0.8%	24.1%	-2.0%	-10.3	-18.6
CC(C)CC(c1nnnn1Cc1ccco1)N1CCN(C2CCCC2)CC1 (stereo unspecified)	0.2%	-1.9%	15.1%	5.4%	0.6	-59.7*
COc1ccc(C(=O)C(CCC(CNC(C)(C)C)C(=O)c2ccc(OC)cc2)CNC(C)(C)C)cc1 (stereo unspecified)	0.5%	1.3%	20.6%	6.2%	-17.0	-55.0*
CN1CCN(c2ccc(-c3cc(NC=O)c4ncc(-c5ccccc5)n4c3)cc2)CC1	nt	nt	nt	nt	-14.4	-54.0*
S=c1[nH]nc(-c2ccccn2)n1/N=C/c1ccc(Br)s1	0.6%	-0.3%	15.7%	-2.0%	13.0	-55.6*
O=C(c1ccc(Cn2cc(Br)cn2)o1)n1cccn1	2.3%	-13.2%	-7.4%	-0.4%	-2.2	-51.7*
Cc1nc(N2CCN(C)CC2)c2sc(=S)n(-c3ccccc3)c2n1	0.7%	-1.7%	7.2%	?	-5.8	-13.6
COc1ccccc1N1CCN(C(=O)CCn2cnc3onc(-c4ccc(F)cc4)c3c2=O)CC1	nt	nt	nt	nt	-8.2	nt
O=C(Nc1ccc(Cl)cc1F)c1cc(S(=O)(=O)NCc2ccc3c(c2)OCO3)ccc1F	nt	nt	nt	nt	-4.9	nt
C=CCOc1ccc(C2C(C(=O)c3cccs3)=C(O)C(=O)N2c2nnc(C)s2)cc1 (stereo unspecified)	nt	?	?	?	-13.5	-62.8*
O=C(O)CCc1ccc(-c2cccs2)n1CC1CCCO1 (stereo unspecified)	-1.1%	-1.6%	5.17µM*	?	-2.7	9.1
CCCCn1nnnc1C(c1cc2ccccc2o1)N1CCCC1 (stereo unspecified)	nt	nt	nt	nt	-0.2	-13.3
O=C(Nc1ccccc1F)c1oc2ccccc2c1NC(=O)C12CC3CC(CC(C3)C1)C2	nt	nt	nt	nt	-6.1	nt
